Measured values published in PubChem BioAssay.
This is one part of the list. The source made the active and inactive calls. Unless noted, no rule for the calls is given here.

Tests used:
[1] = molecular target: Regulator of G-protein signaling 16 (Homo sapiens) (UniProt O15492); experiment: small molecules altering RGS protein interactions with GNAO1 – biochemical, multiplexed beads, flow cytometry, RGS4/7/8/16/19, primary screen (AID 1504); details: multiplexed bead flow cytometry, measured here: RGS16 interaction, at 10 µM;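 also: fluorescently labeled Galpha-o bound to GDP with aluminium fluoride binding biotinylated RGS beads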
[2] = molecular target: Regulator of G-protein signaling 19 (Homo sapiens) (UniProt P49795); experiment: as above; details: multiplexed bead flow cytometry, measured here: RGS19 interaction, at 10 µM
[3] = molecular target: Regulator of G-protein signaling 4 (Homo sapiens) + Guanine nucleotide-binding protein G(o) subunit alpha (Homo sapiens) (UniProt P49798+P09471); experiment: as above; details: multiplexed bead flow cytometry, at 10 µM
Chain of Regulator of G-protein signaling 4 (Homo sapiens) + Guanine nucleotide-binding protein G(o) subunit alpha (Homo sapiens) (P09471 whole entry, looked up): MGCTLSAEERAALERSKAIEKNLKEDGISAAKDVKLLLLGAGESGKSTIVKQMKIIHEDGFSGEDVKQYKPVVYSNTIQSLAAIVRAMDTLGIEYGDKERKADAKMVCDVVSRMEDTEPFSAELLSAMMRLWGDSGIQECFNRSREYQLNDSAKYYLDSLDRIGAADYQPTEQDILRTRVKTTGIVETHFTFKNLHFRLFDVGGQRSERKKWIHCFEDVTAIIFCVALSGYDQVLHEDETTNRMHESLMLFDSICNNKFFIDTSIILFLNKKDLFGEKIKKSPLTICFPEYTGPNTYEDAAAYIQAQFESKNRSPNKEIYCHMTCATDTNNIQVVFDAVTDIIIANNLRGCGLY
Chain of Regulator of G-protein signaling 4 (Homo sapiens) + Guanine nucleotide-binding protein G(o) subunit alpha (Homo sapiens) (P49798 whole entry, looked up): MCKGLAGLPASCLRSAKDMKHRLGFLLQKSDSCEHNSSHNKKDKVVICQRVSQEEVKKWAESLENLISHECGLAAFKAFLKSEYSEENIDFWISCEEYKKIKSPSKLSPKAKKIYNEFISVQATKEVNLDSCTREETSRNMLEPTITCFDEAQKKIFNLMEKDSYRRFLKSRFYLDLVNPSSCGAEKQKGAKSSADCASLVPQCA

[4] = molecular target: Regulator of G-protein signaling 7 (Homo sapiens) (UniProt P49802); experiment: as above; details: multiplexed bead flow cytometry, measured here: RGS7 interaction, at 10 µM
[5] = molecular target: Regulator of G-protein signaling 8 (Homo sapiens) (UniProt P57771); experiment: as above; details: multiplexed bead flow cytometry, measured here: RGS8 interaction, at 10 µM
[6] = interference with biotin-avidin bead interaction – biochemical, flow cytometry, bead-based, counter-screen for RGS protein interaction modulators (AID 1783;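 active = inhibition above 50%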;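 also: median green fluorescence of gated singlet beads compared with DMSO control wells; 0% = DMSO wells and 100% = complete loss of bead fluorescence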); details: streptavidin beads, fluorescein-biotin binding; at 10 µM, stronger effect = higher value
[7] = molecular target: Guanine nucleotide-binding protein G(o) subunit alpha (Homo sapiens) (UniProt P09471); experiment: retest of RGS8-Galphao interaction hits – biochemical, multiplexed bead flow cytometry, single concentration, confirmation (AID 1836; in the data active = binding response below about 72% or above about 130%; inactive = in between;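 also: Galphao activated as GDP AlF4 complex before binding bead RGS8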); details: bead-based flow cytometry RGS8-Galphao binding, fluorescence; at 10 µM; actives lie on both sides
Chain of Guanine nucleotide-binding protein G(o) subunit alpha (Homo sapiens) (P09471 whole entry, looked up): as the sequence (P09471 whole entry, looked up) above

[8] = molecular target: Guanine nucleotide-binding protein G(o) subunit alpha (Homo sapiens) (UniProt P09471); experiment: retest of RGS7-Galphao interaction hits – biochemical, multiplexed bead flow cytometry, single concentration, confirmation (AID 1837; in the data active = response below about 75% or above about 130%; inactive = in between;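 also: fluorescent Galphao activated with GDP and aluminum fluoride binding bead-coupled RGS7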); details: bead-based flow cytometry RGS7-Galphao binding; at 10 µM; actives lie on both sides
[9] = molecular target: Regulator of G-protein signaling 16 (Homo sapiens) + Guanine nucleotide-binding protein G(o) subunit alpha (Homo sapiens) (UniProt O15492+P09471); experiment: RGS16 and Galphao interaction regulators – biochemical, single concentration, multiplexed bead flow cytometry, confirmation (AID 1838; in the data active = response below about 74% or above about 130%; inactive = in between;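 also: Galphao activated as the GDP aluminium fluoride complex binding bead-coupled RGS16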); details: bead-based flow cytometry, at 10 µM, actives lie on both sides
Chain of Regulator of G-protein signaling 16 (Homo sapiens) + Guanine nucleotide-binding protein G(o) subunit alpha (Homo sapiens) (O15492 whole entry, looked up): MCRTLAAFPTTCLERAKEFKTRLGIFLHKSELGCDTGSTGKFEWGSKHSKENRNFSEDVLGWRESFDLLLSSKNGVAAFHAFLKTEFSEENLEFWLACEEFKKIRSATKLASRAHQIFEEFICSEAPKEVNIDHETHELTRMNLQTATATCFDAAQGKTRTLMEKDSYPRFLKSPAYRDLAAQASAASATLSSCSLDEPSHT
Chain of Regulator of G-protein signaling 16 (Homo sapiens) + Guanine nucleotide-binding protein G(o) subunit alpha (Homo sapiens) (P09471 whole entry, looked up): as the sequence (P09471 whole entry, looked up) above

[10] = molecular target: Guanine nucleotide-binding protein G(o) subunit alpha (Homo sapiens) (UniProt P09471); experiment: RGS4 and Galphao interaction regulators – biochemical, single concentration, multiplexed bead flow cytometry, confirmation (AID 1840; in the data active = binding response below about 74% or above about 130%; inactive = in between); details: at 10 µM, actives lie on both sides
[11] = molecular target: Guanine nucleotide-binding protein G(o) subunit alpha (Homo sapiens) + Regulator of G-protein signaling 19 (Homo sapiens) (UniProt P09471+P49795); experiment: RGS19 interaction with Gαo, hit retest – biochemical, single point, multiplexed bead flow cytometry, confirmation (AID 1841; in the data active = response below about 50% or above about 160%; inactive = in between;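 also: 100% = no compound control and 0% = blank background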); details: bead-based flow cytometry RGS19-Galphao binding; at 10 µM; actives lie on both sides
Chain of Guanine nucleotide-binding protein G(o) subunit alpha (Homo sapiens) + Regulator of G-protein signaling 19 (Homo sapiens) (P09471 whole entry, looked up): as above
Chain of Guanine nucleotide-binding protein G(o) subunit alpha (Homo sapiens) + Regulator of G-protein signaling 19 (Homo sapiens) (P49795 whole entry, looked up): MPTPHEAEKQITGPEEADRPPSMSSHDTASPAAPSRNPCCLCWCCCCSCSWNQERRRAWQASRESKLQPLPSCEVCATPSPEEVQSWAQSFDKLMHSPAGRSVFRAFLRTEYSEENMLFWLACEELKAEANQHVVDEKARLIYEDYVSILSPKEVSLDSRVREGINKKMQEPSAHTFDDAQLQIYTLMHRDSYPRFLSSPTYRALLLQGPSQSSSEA

[12] = molecular target: Ras-related C3 botulinum toxin substrate 1 (Homo sapiens) (UniProt P63000); experiment: inhibition of wildtype Rac1 nucleotide loading – biochemical, multiplex bead flow cytometry, dose response (AID 1340;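 active = dose curve with midpoint inside tested range, moderate steepness, plateau gap beyond fit error, low compound glow and bead-link interference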); details: GST-Rac1 beads, Bodipy-FL-GTP binding; at 100 µM (top of the series) unless noted

| SMILES | RGS16–Galpha-o binding response [1] | RGS19–Galpha-o binding response [2] | RGS4–Galpha-o binding response [3] | RGS7–Galpha-o binding response [4] | RGS8–Galpha-o binding response [5] | inhibition [6] | binding response (% of control) [7] | response (percent of control binding) [8] | response (% of control binding) [9] | binding response (% of control) [10] | response (percent of control binding) [11] | GTP binding signal, raw median fluorescence (lower = inhibition) (MCF (arbitrary fluorescence units)) [12] |
| --- | --- | --- | --- | --- | --- | --- | --- | --- | --- | --- | --- | --- |
| CCN(CC)S(=O)(=O)c1cccc(-c2n[nH]c(=S)n2/N=C/c2ccc(C(=O)OC)cc2)c1 | 334% | 35.5% | 108% (active) | 133% | 124% | -1.2% (inactive) | 77.7% (inactive) | 113% (inactive) | 74% (active) | 91% (inactive) | 66.1% (inactive) |  |
| Cc1ccc(-n2c(SCC(=O)Nc3ncc(Cl)cc3Cl)nc3ccccc32)cc1 | 13.7% | 134% | 86.2% (active) | 83.7% | 76.9% | 1% (inactive) | 103% (inactive) | 105% (inactive) | 103% (inactive) | 104% (inactive) | 113% (inactive) |  |
| COc1ccc(OC)c(-c2c3cc(O)c(=O)cc-3oc3cc(O)c(O)cc23)c1 |  |  |  |  |  |  |  |  |  |  |  | 137 |
| O=C(Nc1cccc(-c2nc3ccccc3[nH]2)c1)c1ccc(C(=O)Nc2cccc(-c3nc4ccccc4[nH]3)c2)cc1 | 219% | 436% | 132% (active) | 495% | 112% | 1% (inactive) | 104% (inactive) | 126% [activator] (active) | 131% [activator] (active) | 108% (inactive) | 217% (active) |  |
| CN(C)CCNC(=O)/C(=C/c1cccc([N+](=O)[O-])c1)NC(=O)c1ccccc1 | 219% | -55.8% | 119% (active) | 113% | 124% | -1.3% (inactive) | 103% (inactive) | 105% (inactive) | 101% (inactive) | 104% (inactive) | 91.3% (inactive) |  |
| CC(C)(C)NC(=O)c1cccc(NC(=O)Cc2ccc(Br)cc2)c1 | -3.28% | 121% | 79.3% (active) | 76.6% | 70.2% | 1% (inactive) | 103% (inactive) | 100% (inactive) | 99.4% (inactive) | 100% (inactive) | 115% (inactive) |  |
| COc1ccc(-n2c(SCC(=O)OC(C)C)nnc2-c2ccccn2)cc1 | 242% | 103% | 106% (active) | 101% | 134% | -1.2% (inactive) | 99.1% (inactive) | 96.9% (inactive) | 93.3% (inactive) | 97.2% (inactive) | 60.1% (inactive) |  |
| CCOC(=O)CSc1nc2c(c(=O)n(Cc3ccccc3Cl)c(=O)n2C)n1C | -55.5% | 98.5% | 74.3% (active) | 88.1% | 78.5% | 0.8% (inactive) | 95.8% (inactive) | 99.8% (inactive) | 99.1% (inactive) | 94.7% (inactive) | 87.7% (inactive) |  |
| Cc1ccccc1NC(=S)N(CCCN1CCOCC1)Cc1cccs1 | 181% | 80% | 105% (active) | 106% | 118% | 2.8% (inactive) | 104% (inactive) | 102% (inactive) | 104% (inactive) | 102% (inactive) | 107% (inactive) |  |
| C/C(=N\NS(=O)(=O)c1ccc(Br)cc1)c1cccs1 | -881% | 99.9% | 120% (active) | 106% | 95.4% | 1.5% (inactive) | 102% (inactive) | 103% (inactive) | 103% (inactive) | 104% (inactive) | 99.1% (inactive) |  |
| Cc1ccc(C(=O)COC(=O)c2ccc3c(c2)C(=O)N(c2cccc4ncccc24)C3=O)cc1 |  |  |  |  |  |  |  |  |  |  |  | 151 |
| CCCC(=O)N=c1sc2cccc(F)c2n1C | 76.5% | 14800% | 58.4% (active) | 18% | 37.2% |  |  |  |  |  |  |  |
| Cc1c(CN2CCCC(C(=O)c3cccc(Cl)c3)C2)c(=O)n(-c2ccccc2)n1C (centres undefined) | 97.1% | 50.3% | 107% (active) | 230% | 95% | -1.5% (inactive) | 102% (inactive) | 106% (inactive) | 102% (inactive) | 103% (inactive) | 104% (inactive) |  |
| COc1ccc(C(=O)NNc2cc(C)nc(NNC(=O)c3ccc(OC)cc3)n2)cc1 | 4.94% | 167% | 79.6% (active) | 72.3% | 54% | 1.4% (inactive) | 108% (inactive) | 115% (inactive) | 111% (inactive) | 110% (inactive) | 107% (inactive) |  |
| O=C1CCC(=O)N(O)CCCCCNC(=O)CCC(=O)N(O)CCCCCNC(=O)CCC(=O)N(O)CCCCCN1 | 40.8% | 4280% | 52.2% (active) | -117% | 55.9% | -0.3% (inactive) | 53.5% (active) | 59.4% (active) | 45.6% (active) | 61.5% (active) | 62.2% (inactive) |  |
